Records with an inconclusive call do not appear. Activity calls are given as the source filed them. Calls follow the shape of the dose curve; as a rule, active = well fitted curve in the direction sought with a large enough effect; inconclusive = small, poorly fitted or top-dose-only effect, or another doubt; inactive = no such curve, though single readings can be large; an effect the other way counts as inactive or inconclusive.
What was measured:
HaCat [1] = assay: Cytotoxic Profiling of Annotated Libraries Using Quantitative High-Throughput Screening (AID 1296008); conditions: Five cell lines viability, CellTiter-Glo ATP luminescence, 48-72 h; max response: hits give low values; also: nearly all actives have a fitted effect of over 60% in size
Method in brief: (§1)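 Compounds were pin-transferred onto cells and incubated 48 or 72 hr at 37 degree Celsius, 95% humidity. CellTiter-Glo was added, plates sat 10 min at room temperature, then ATP-coupled luminescence was imaged as the viability read-out.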

NIH3T3 [2] = assay: as above; conditions: Five cell lines viability, CellTiter-Glo ATP luminescence, 48-72 h; max response: hits give low values
Method in brief: as §1

HACAT [3] = assay: qHTS assay to identify novel small-molecules to repurpose for Merkel cell carcinoma treatment (AID 1296009); conditions: MCC and control cell lines, CellTiter-Glo viability, 72 h; at 44.8 µM (top of the series) unless noted; also: nearly all actives have a fitted effect of over 60% in size
Method in brief: (§2)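 qHTS format: cells treated with library compounds in DMSO across 8 (NPC) or 11 (MIPE) concentrations. Readout after 72 hr at 37 degree celsius was CellTiter-Glo luminescence.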

MCC-13 = assay: as above; conditions: MCC and control cell lines, CellTiter-Glo viability, 72 h; series mostly up to 46 µM
Method in brief: as §2

MCC-26 = assay: as above; conditions: MCC and control cell lines, CellTiter-Glo viability, 72 h; series mostly up to 46 µM
Method in brief: as §2

MKL-1 = assay: as above; conditions: MCC and control cell lines, CellTiter-Glo viability, 72 h; series mostly up to 46 µM
Method in brief: as §2

UISO = assay: as above; conditions: MCC and control cell lines, CellTiter-Glo viability, 72 h; series mostly up to 46 µM
Method in brief: as §2

C33A = assay: Primary qHTS to identify gynecologic anti-cancer compounds using libraries of approved drugs and bioactive compounds (AID 1345084); conditions: Gynecologic cancer cell panel viability, ATPlite luminescence, 48 h; series mostly up to 57.5 µM; also: nearly all actives have a fitted effect of over 55% in size
Method in brief: (§3)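 Cytotoxicity screen measuring ATP content by luciferase luminescence. Each compound is applied at five concentrations for 48 h at 37 C with 5% CO2.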

CAOV3 = assay: as above; conditions: Gynecologic cancer cell panel viability, ATPlite luminescence, 48 h; series mostly up to 57.5 µM
Method in brief: as §3

CASKI = assay: as above; conditions: Gynecologic cancer cell panel viability, ATPlite luminescence, 48 h; series mostly up to 57.5 µM
Method in brief: as §3

Es-2 = assay: as above; conditions: Gynecologic cancer cell panel viability, ATPlite luminescence, 48 h; series mostly up to 57.5 µM
Method in brief: as §3

HeLa = assay: as above; conditions: Gynecologic cancer cell panel viability, ATPlite luminescence, 48 h; series mostly up to 57.5 µM
Method in brief: as §3

Hek293T [4] = assay: as above; conditions: Gynecologic cancer cell panel viability, ATPlite luminescence, 48 h, control line for the selectivity index; series mostly up to 57.5 µM
Method in brief: as §3

JEG-3 = assay: as above; conditions: Gynecologic cancer cell panel viability, ATPlite luminescence, 48 h; series mostly up to 57.5 µM
Method in brief: as §3

OV90 = assay: as above; conditions: Gynecologic cancer cell panel viability, ATPlite luminescence, 48 h; series mostly up to 57.5 µM
Method in brief: as §3

HEK293T [5] = assay: qHTS assay to identify novel small-molecules to repurpose for Merkel cell carcinoma treatment (AID 1296009); conditions: MCC and control cell lines, CellTiter-Glo viability, 72 h; at 44.8 µM (top of the series) unless noted; also: nearly all actives have a fitted effect of over 60% in size
Method in brief: as §2

MKL-2 = assay: as above; conditions: MCC and control cell lines, CellTiter-Glo viability, 72 h; series mostly up to 46 µM
Method in brief: as §2

NIH3T3 [6] = assay: as above; conditions: MCC and control cell lines, CellTiter-Glo viability, 72 h; at 44.8 µM (top of the series) unless noted
Method in brief: as §2

WaGa = assay: as above; conditions: MCC and control cell lines, CellTiter-Glo viability, 72 h; series mostly up to 46 µM
Method in brief: as §2
% is scaled to controls: 0 for no effect and ±100 for the full control effect.

COc1ccc2c(c1)c(CC(=O)OC/C=C(\C)CC/C=C(\C)CCC=C(C)C)c(C)n2C(=O)c1ccc(Cl)cc1
inactive: outcome (HaCat [1]) | max response (NIH3T3 [2]) 4.12% | outcome (HACAT [3]) | Potency (MCC-13) | Potency (MCC-26) | Potency (MKL-1) | Potency (UISO) | Potency (C33A) | Potency (CAOV3) | Potency (CASKI) | Potency (Es-2) | Potency (HeLa) | Potency (Hek293T [4]) | Potency (JEG-3) | Potency (OV90)

Cc1[nH]cnc1-c1ccc(Cl)cc1
inactive: max response (HaCat [1]) -6.75% | outcome (NIH3T3 [2]) | outcome (HEK293T [5]) | Potency (MCC-13) | Potency (MCC-26) | Potency (MKL-1) | Potency (MKL-2) | outcome (NIH3T3 [6]) | Potency (UISO) | Potency (WaGa) | Potency (C33A) | Potency (CAOV3) | Potency (CASKI) | Potency (Es-2) | Potency (HeLa) | Potency (Hek293T [4]) | Potency (JEG-3) | Potency (OV90)

O=C(O)CCC(=O)OC[C@@H](NC(=O)C(Cl)Cl)[C@H](O)c1ccc([N+](=O)[O-])cc1
inactive: max response (HaCat [1]) 0.154% | max response (NIH3T3 [2]) -0.147% | Potency (MCC-13) | Potency (MCC-26) | Potency (MKL-1) | Potency (MKL-2) | Potency (UISO) | Potency (WaGa) | Potency (C33A) | Potency (CAOV3) | Potency (CASKI) | Potency (Es-2) | Potency (HeLa) | Potency (Hek293T [4]) | Potency (JEG-3) | Potency (OV90)

CC(C)CCCC(C)NCCC(C)C (stereo unspecified)
inactive: max response (HaCat [1]) 3.37% | outcome (NIH3T3 [2]) | Potency (MCC-13) | Potency (MCC-26) | Potency (MKL-1) | Potency (MKL-2) | outcome (NIH3T3 [6]) | Potency (UISO) | Potency (WaGa) | Potency (C33A) | Potency (CAOV3) | Potency (Es-2) | Potency (HeLa) | Potency (Hek293T [4]) | Potency (JEG-3) | Potency (OV90)

c1ccc2c(c1)CCc1ccccc1N2
inactive: max response (HaCat [1]) -8.39% | outcome (NIH3T3 [2]) | outcome (HEK293T [5]) | Potency (MCC-13) | Potency (MCC-26) | Potency (MKL-1) | Potency (MKL-2) | outcome (NIH3T3 [6]) | Potency (UISO) | Potency (WaGa) | Potency (C33A) | Potency (CAOV3) | Potency (CASKI) | Potency (Es-2) | Potency (HeLa) | Potency (Hek293T [4]) | Potency (JEG-3) | Potency (OV90)

Nc1nc(=O)n([C@@H]2O[C@H](CO)[C@@H](O)[C@@H]2F)cc1I
inactive: max response (HaCat [1]) 3.07% | max response (NIH3T3 [2]) -21.4% | outcome (HEK293T [5]) | Potency (MCC-26) | Potency (MKL-1) | Potency (MKL-2) | Potency (C33A) | Potency (CAOV3) | Potency (CASKI) | Potency (Es-2) | Potency (HeLa) | Potency (Hek293T [4]) | Potency (JEG-3) | Potency (OV90)

C/C(=C1\CCOC(=O)S1)N(C=O)Cc1cnc(C)nc1N
inactive: max response (HaCat [1]) 0.182% | max response (NIH3T3 [2]) 0.237% | Potency (MCC-13) | Potency (MCC-26) | Potency (MKL-1) | Potency (MKL-2) | Potency (UISO) | Potency (WaGa) | Potency (C33A) | Potency (CAOV3) | Potency (CASKI) | Potency (Es-2) | Potency (HeLa) | Potency (Hek293T [4]) | Potency (JEG-3) | Potency (OV90)

CCCCOC(=O)CCCCCCCCC(=O)OCCCC
inactive: max response (HaCat [1]) -1.87% | outcome (NIH3T3 [2]) | Potency (MCC-13) | Potency (MCC-26) | Potency (MKL-1) | Potency (MKL-2) | outcome (NIH3T3 [6]) | Potency (UISO) | Potency (WaGa) | Potency (C33A) | Potency (CAOV3) | Potency (CASKI) | Potency (Es-2) | Potency (HeLa) | Potency (Hek293T [4]) | Potency (JEG-3) | Potency (OV90)

CC1(C)O[C@@H]2C[C@H]3[C@@H]4CCC5=CC(=O)C=C[C@]5(C)[C@@]4(F)[C@@H](O)C[C@]3(C)[C@]2(C(=O)CO)O1
inactive: max response (HaCat [1]) -7.17% | max response (NIH3T3 [2]) -1.75% | Potency (MCC-13) | Potency (MCC-26) | Potency (MKL-1) | Potency (MKL-2) | Potency (UISO) | Potency (WaGa) | Potency (C33A) | Potency (CAOV3) | Potency (CASKI) | Potency (Es-2) | Potency (HeLa) | Potency (Hek293T [4]) | Potency (JEG-3) | Potency (OV90)

CC(C)C(=O)OCc1cccc(OC(=O)[C@@H]2N3C(=O)[C@@H](NC(=O)Cc4ccccc4)[C@H]3SC2(C)C)c1
inactive: max response (HaCat [1]) -11.1% | max response (NIH3T3 [2]) 4.46% | outcome (HEK293T [5]) | Potency (MCC-13) | Potency (MCC-26) | Potency (MKL-1) | Potency (MKL-2) | Potency (UISO) | Potency (WaGa) | Potency (C33A) | Potency (CAOV3) | Potency (CASKI) | Potency (Es-2) | Potency (HeLa) | Potency (Hek293T [4]) | Potency (JEG-3) | Potency (OV90)

COc1cc2c(cc1OC)CN(C(=O)[C@H](C)N[C@@H](CCc1ccccc1)C(=O)O)[C@H](C(=O)O)C2
inactive: max response (HaCat [1]) 0.663% | max response (NIH3T3 [2]) -7.08% | outcome (HEK293T [5]) | Potency (MCC-13) | Potency (MCC-26) | Potency (MKL-1) | Potency (MKL-2) | Potency (UISO) | Potency (WaGa) | Potency (C33A) | Potency (CAOV3) | Potency (CASKI) | Potency (Es-2) | Potency (HeLa) | Potency (Hek293T [4]) | Potency (JEG-3) | Potency (OV90)

CCCCOCCOC(=O)c1cccnc1
inactive: max response (HaCat [1]) -21.3% | max response (NIH3T3 [2]) -2.28% | outcome (HEK293T [5]) | Potency (MCC-13) | Potency (MCC-26) | Potency (MKL-1) | Potency (MKL-2) | Potency (UISO) | Potency (WaGa) | Potency (C33A) | Potency (CAOV3) | Potency (CASKI) | Potency (Es-2) | Potency (HeLa) | Potency (Hek293T [4]) | Potency (JEG-3) | Potency (OV90)

Cc1c(F)cc2c(=O)c(C(=O)O)cn3c2c1CCC3C (stereo unspecified)
inactive: max response (HaCat [1]) -5.41% | max response (NIH3T3 [2]) -8.9% | outcome (HEK293T [5]) | Potency (MCC-13) | Potency (MCC-26) | Potency (MKL-1) | Potency (MKL-2) | Potency (UISO) | Potency (WaGa) | Potency (C33A) | Potency (CAOV3) | Potency (CASKI) | Potency (Es-2) | Potency (HeLa) | Potency (Hek293T [4]) | Potency (JEG-3) | Potency (OV90)

O=C1CC2(CCCC2)CC(=O)N1CCNCC1COc2ccccc2O1 (stereo unspecified)
inactive: max response (HaCat [1]) -0.105% | max response (NIH3T3 [2]) -7.46% | outcome (HEK293T [5]) | Potency (MCC-13) | Potency (MCC-26) | Potency (MKL-1) | Potency (MKL-2) | Potency (UISO) | Potency (WaGa) | Potency (C33A) | Potency (CAOV3) | Potency (CASKI) | Potency (Es-2) | Potency (HeLa) | Potency (Hek293T [4]) | Potency (JEG-3) | Potency (OV90)

CCC(=O)Oc1ccc2c(c1)CC[C@@H]1[C@@H]2CC[C@@]2(C)[C@H]1C[C@@H](OC(=O)CC)[C@@H]2OC(=O)CC
inactive: max response (HaCat [1]) -1.68% | outcome (NIH3T3 [2]) | Potency (MCC-13) | Potency (MCC-26) | Potency (MKL-1) | Potency (MKL-2) | outcome (NIH3T3 [6]) | Potency (UISO) | Potency (C33A) | Potency (CAOV3) | Potency (CASKI) | Potency (Es-2) | Potency (HeLa) | Potency (Hek293T [4]) | Potency (JEG-3)

From PubChem BioAssay (NCATS)
